Assay results as given in PubChem BioAssay AID1159580 (chemical genetic matrix, 2015).
Screen size: about 5,500 compounds; about 2,000 (36%) were called active. Not shown: some 18% with an inconclusive outcome. No stated cut-off is given here; in the data, active means normalized growth mostly below about 0.91 (no sharp cut-off); inconclusive means no clear call, values can overlap the other calls; inactive means mostly above about 0.92. The list shows a part of the results.

Assay: chemical genetic growth profiling, strain panel (AID 1159580);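 further: tested at 20 µM; growth read once vehicle control cultures reached saturation at 30 °C; 1 = growth at the plate median or of vehicle wells; lower values mean less growth of the strain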
Conditions: S. cerevisiae deletion strains, growth OD
[1] = locus YAL013W, strain DEP1, hits give low values
[2] = locus YBR229C, strain ROT2, hits give low values
[3] = locus YDL101C, strain DUN1, hits give low values
[4] = locus YDR150W, strain NUM1, hits give low values
[5] = locus YEL061C, strain CIN8, hits give low values
[6] = locus YGR078C, strain PAC10, hits give low values
[7] = locus YHR030C, strain SLT2, hits give low values
[8] = locus YHR087W, strain rtc3, hits give low values
[9] = locus YJR043C, strain POL32, hits give low values
[10] = locus YJR075W, strain HOC1, hits give low values
[11] = locus YLR039C, strain RIC1, hits give low values
[12] = locus YLR058C, strain SHM2 (second series), hits give low values
[13] = locus YLR085C, strain ARP6, hits give low values
[14] = locus YLR262C, strain YPT6, hits give low values
[15] = locus YML094W, strain GIM5, hits give low values
[16] = locus YMR219W, strain ESC1, hits give low values
[17] = locus YMR263W, strain SAP30, hits give low values
[18] = locus YNL128W, strain TEP1, hits give low values
[19] = locus YNL153C, strain GIM3, hits give low values
[20] = locus YNL298W, strain CLA4 (second series), hits give low values
[21] = locus YNL322C, strain KRE1, hits give low values
[22] = locus YNR030W, strain Alg12, hits give low values
[23] = locus YPL055C, strain LGE1, hits give low values
[24] = locus YPL241C, strain CIN2, hits give low values
[25] = locus YPR135W, strain CTF4, hits give low values
[26] = locus YAL040C, strain CLN3, hits give low values
[27] = locus YCL061C, strain MRC1 (second series), hits give low values
[28] = locus YDR363W, strain ESC2, hits give low values
[29] = locus YER002W, strain NOP16, hits give low values
[30] = locus YNL175C, strain NOP13, hits give low values
[31] = locus YNL197C, strain WHI3, hits give low values
[32] = locus YNL224C, strain SQS1, hits give low values
[33] = locus YOR083W, strain WHI5 (second series), hits give low values

Measured: normalized growth

Cc1cccc(C)c1N=C1SCCS1
inactive: [1] 1 | [2] 0.99 | locus YCL061C, strain MRC1, hits give low values 0.982 | [3] 0.986 | locus YDL134C, strain PPH21, hits give low values 1.02 | [4] 0.902 | [5] 1.01 | [6] 0.99 | locus YGR229C, strain SMI1, hits give low values 0.997 | [7] 0.929 | [8] 0.988 | [9] 0.995 | [10] 0.996 | locus YKL190W, strain CNB1, hits give low values 1 | [11] 0.941 | [12] 0.996 | [13] 0.99 | [14] 0.978 | [15] 0.978 | [16] 0.996 | [17] 0.934 | locus YMR307W, strain GAS1, hits give low values 0.93 | [18] 1 | [19] 0.966 | [20] 0.99 | [21] 0.988 | [22] 1 | [23] 0.906 | [24] 0.865 | [25] 0.887

CN(C)CCC(c1ccc(Cl)cc1)c1ccccn1 (stereo not drawn)
inactive: [26] 0.987 | [27] 0.999 | [28] 0.993 | [29] 0.987 | [6] 1.01 | [7] 0.962 | locus YHR079C, strain IRE1, hits give low values 0.97 | locus YJL095W, strain BCK1, hits give low values 0.999 | locus YJR066W, strain TOR1, hits give low values 0.927 | [10] 0.991 | locus YLR113W, strain HOG1, hits give low values 1.01 | [19] 0.998 | [30] 1 | locus YNL183C, strain NPR1, hits give low values 0.941 | [31] 1.03 | [32] 1.01 | [21] 0.992 | [33] 1.01 | locus YOR231W, strain MKK1, hits give low values 0.971 | [24] 0.998 | locus YPL256C, strain CLN2, hits give low values 0.94

Cc1cccc(C)c1OCC(N)C(C)C (stereo not drawn)
inactive: [1] 1.01 | [26] 0.995 | [27] 1 | [28] 0.999 | [29] 0.998 | [10] 1.01 | [18] 0.988 | [19] 1.02 | [30] 1.02 | [31] 1 | [32] 0.998 | [33] 1

O=C1NC2CC2N1C(=O)OCc1ccccc1 (stereo not drawn)
inactive: [1] 1 | [2] 1 | [3] 1.01 | [4] 1.02 | [5] 0.956 | [6] 1.01 | [7] 1.06 | [8] 0.969 | locus YJL187C, strain SWE1, hits give low values 0.991 | [9] 0.993 | [10] 1.01 | [11] 0.99 | [12] 0.995 | [13] 0.978 | [14] 1.02 | [15] 0.992 | [16] 1 | [17] 0.978 | [19] 1.01 | [20] 0.954 | [21] 1 | [22] 0.988 | [23] 0.99 | [24] 1.01 | [25] 1.03
